Records with an inconclusive call do not appear. Values without a mark were called inactive. The source made the active and inactive calls. Calls follow the shape of the dose curve; as a rule, active = well fitted cell-killing curve with a large enough effect; inconclusive = small, poorly fitted or top-dose-only effect, or effect the other way; inactive = no such curve, though single readings can be large or run the other way.
Potency is read from the fitted curve at half-maximal effect.

This assay in a line: Viability qHTS for spleen associated tyrosine kinase inhibitor (SYKi) drug resistant MV4-11 cells (AID 1963824). Also: nearly all actives have a fitted effect of over 35% in size. The note with it: SYKi-resistant MV4-11 viability, CellTiter-Glo, 72 h; series mostly up to 45 µM; viability, % of control: at the top concentration. The method, boiled down:
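CellTiter-Glo luminescence, read 10 min after reagent addition, reports viability after a 72 hr compound exposure. Cells are an MV4-11 line made resistant to SYK inhibition, seeded at 500 per well onto compound-containing plates.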
Background: qHTS replaces the single test concentration by a dilution series.
For the compound `COc1ccc(NS(=O)(=O)c2sc3ccc(Cl)cc3c2C)cc1N1CCNCC1`, the Potency is 14.6 µM (active). `CC1OC(OCC2OC(OC3CCC4(C)C(CCC5(C)C4CC=C4C6CC(C)(C)CCC6(C(=O)OC6OC(CO)C(O)C(O)C6O)CCC45C)C3(C)CO)C(O)C(O)C2O)C(O)C(O)C1O` (stereo not given): the viability, % of control was 96.2% [at 9.25 µM]. For `CC(=O)O[C@@H]1[C@H](OC(C)=O)C[C@@]2(C)C(CC[C@@H](C)[C@]23Cc2c(O)cc4c(c2O3)CN([C@@H](CCC(=O)O)C(=O)O)C4=O)C1(C)C` (stereo not given in full), the “viability, % of control” value was 94.5% [at 17.3 µM]. Same read-out and setting: the same measure for `C/C=C1\[C@H](O[C@@H]2O[C@H](CO)[C@@H](O)[C@H](O)[C@H]2O)OC=C(C(=O)OCCc2ccc(O)cc2)[C@H]1CC(=O)OCCc1ccc(O)cc1`: 75.2% [at 17.3 µM]. Turning to `Cc1nc2sccn2c(=O)c1CCN1CCC(=C(c2ccc(F)cc2)c2ccc(F)cc2)CC1`, the Potency is 11.9 µM (active). Take `O=C(/C=C/c1ccc(O)c(O)c1)O[C@@H]1[C@@H](O)[C@H](OC2CCCCC2O)O[C@H](CO)[C@H]1O` (stereo not given in full): the “viability, % of control” value was 104% [at 17.3 µM].

Turning to `CCC1=C(C)C(=O)C(C)CC12C(=O)CCC2C(=O)O` (stereo not given), the “viability, % of control” value was 94.6%.

`CC(C)C[C@H](CC(=O)NO)C(=O)N[C@H](C(=O)N[C@@H](C)C(=O)NCCN)C(C)(C)C`: the viability, % of control was 90.6% [at 9.25 µM].

Take `Clc1ccc(Cn2c(Cc3ccccc3)nc3ccccc32)cc1`: the Potency was 16.4 µM (active). On the same count and under the same terms, the same measure for `Cn1nc(C(C)(C)C)cc1C(=O)N[C@@H](Cc1cccc(Cl)c1)C(=O)NCC#N`: 13 µM (active). Regarding `CC1=CC(=O)CC(C)(C)C1CO[C@@H]1O[C@H](CO)[C@@H](O)[C@H](O)[C@H]1O` (stereo not given in full), the “viability, % of control” value is 104%.

Take `CC(C)(c1ccc(O)cc1)c1ccc(O)cc1`: the Potency is 27.9 µM (active).

On to `COC(=O)C1=COC(O[C@@H]2O[C@H](CO)[C@@H](O)[C@H](O)[C@H]2O)[C@H]2[C@@H]1[C@H](OC(=O)CCc1ccc(O)cc1)C[C@]2(C)O` (stereo not given in full), for which the “viability, % of control” value was 96% [at 17.3 µM]. With `O=C(CNC(=O)c1cccc(C(F)(F)F)c1)N[C@@H]1CCN(Cc2ccc(Cl)cc2)C1`, the Potency was 23.1 µM (active).

Take `C[C@@H](CN1CCC(n2c(=O)[nH]c3cc(Cl)ccc32)CC1)NC(=O)c1ccc2ccccc2c1`: the Potency was 11.6 µM (active). The same measure, in the same setting: in the case of `COC(=O)C1(C)c2[nH]c3ccccc3c2CCN1C(=O)CCl` (stereo not given) it was 2.91 µM (active); in that of `CN(C)CCOC(C)(c1ccccc1)c1ccc(Cl)cc1` (stereo not given), 16.4 µM (active); in that of `CC(=O)NC(C)c1cnc(-c2cnc(Oc3ccc(OC(C)C)cc3)s2)s1` (stereo not given), 10.3 µM (active).

Consider `CN(CCCNC(=O)c1ccc2nc3c(c(Cl)c2c1)CCCC3)Cc1ccccc1`, for which the Potency is 8.2 µM (active).

`CC[C@]1(O)C[C@H]2CN(CCC3C(=Nc4ccccc43)[C@@](C(=O)OC)(c3cc4c(cc3OC)N(C)[C@H]3[C@@](O)(C(N)=O)[C@H](O)[C@]5(CC)C=CCN6CC[C@]43[C@@H]65)C2)C1` (stereo not given in full): the Potency was 0.0366 µM (active).

As to `C=C1C[C@]23C[C@H]1CC[C@H]2[C@]1(C)CCC[C@@]2(CO)C(=O)O[C@H]([C@H]21)[C@@H]3O`, the “viability, % of control” value was 81.3%. Consider `CCCCNc1ccc(-c2ccc(CN3CCOCC3)cn2)c(NC2CCC(O)CC2)c1` (stereo not given), for which the Potency was 0.0502 µM (active).

As to `CN(C)C(=O)NC1(c2ccccc2)CCN(CCC[C@]2(c3ccc(Cl)c(Cl)c3)CCCN(C(=O)c3ccccc3)C2)CC1`, the Potency was 4.11 µM (active).

Turning to `N#Cc1ccc(-c2ccc(S(=O)(=O)Nc3cccc(N)n3)cc2)cc1`, the Potency is 7.31 µM (active). On the same count and under the same terms, the same measure for `C=C1CCCC2(C)CCC(C(C)(C)OC3OC(C)C(O)C(O)C3OC(=O)/C(C)=C\C)CC12` (stereo not given): 8.93 µM (active). Turning to `COC(=O)C1=CO[C@@H](O[C@@H]2O[C@H](CO[C@@H]3O[C@H](COC(=O)/C=C/c4cc(OC)c(O)c(OC)c4)[C@@H](O)[C@H](O)[C@H]3O)[C@@H](O)[C@H](O)[C@H]2O)[C@@H]2C(CO)=CC[C@H]12`, the “viability, % of control” value is 85.5% [at 17.3 µM]. In the case of `CC(C)(C)n1nc(-c2cccc3ccccc23)c2c(N)ncnc21`, the Potency was 14.6 µM (active). Same read-out and setting: the same measure for `COC(=O)C[C@H]1C(C)(C)[C@H](OC(C)=O)C2CC3=C4CC(=O)O[C@@H](c5ccoc5)[C@]4(C)CCC3[C@@]1(C)C2=O` (stereo not given in full): 3.55 µM (active).

Consider `CC(=O)c1cc(C(=O)N[C@@H](C)Cn2ccc(-c3ccc(C#N)c(Cl)c3)n2)[nH]n1`, for which the Potency is 14.6 µM (active).

For `Cc1cc(F)ccc1[C@H]1C[C@@H](N2CCN3C(=O)CC[C@H]3C2)CCN1C(=O)N(C)[C@H](C)c1cc(C(F)(F)F)cc(C(F)(F)F)c1`, the Potency is 5.17 µM (active). For `CCC[C@@H]1C[C@@H](C(=O)N[C@@H]([C@H]2O[C@H](SC)[C@H](O)[C@@H](O)[C@@H]2O)[C@@H](C)O)N(C)C1`, the “viability, % of control” value is 108%. Take `C[C@@]1(O)[C@H](O)[C@@H](CO)O[C@H]1n1ccc(N)nc1=O`: the Potency is 13 µM (active). The same measure, in the same setting: in the case of `COc1cc2nc(N3CCN(C)CC3)nc(NC3CCN(Cc4ccccc4)CC3)c2cc1OC` it was 3.26 µM (active). For `CC1(C)C(O)CCC2(C)C1C(O)C=C1COC(=O)C12O` (stereo not given), the “viability, % of control” value is 105%.

Consider `CC(F)(F)CN1CCOc2c(nn(-c3ccccc3Cl)c2-c2ccc(Cl)cc2)C1=O`, for which the Potency is 20.6 µM (active).

As to `C=CC(C)(C)O[C@@H]1O[C@H](CO[C@@H]2OC[C@](O)(CO)[C@H]2O)[C@@H](O)[C@H](O)[C@H]1O`, the “viability, % of control” value is 97.4%. Turning to `CC1C(=O)CC2C3C(O)CC(C(=O)O)C12CC3(C)C` (stereo not given), the Potency was 20.6 µM (active). In the case of `COc1cc2ncnc(Nc3ccc(NC(=O)c4ccccc4)cc3)c2cc1OC`, the Potency was 4.61 µM (active). Still for that read-out and setting: in the case of `C[C@H](C(=O)NC1CCCC1)N(C(=O)Cn1nnc(-c2ccc3c(c2)OCO3)n1)C1CCCCC1` it was 2.91 µM (active).

With `CC1(C)CC[C@]2(C(=O)O)CC[C@]3(C)C(=CCC4[C@@]5(C)C(=O)C[C@H](O)[C@@](C)(CO)C5CC[C@]43C)[C@@H]2C1` (stereo not given in full), the “viability, % of control” value is 63.3% [at 17.3 µM].

The values are drawn from PubChem BioAssay (NCATS).
